In the supplement of paper PMC7411054:
Where a name gives a salt, the structure may show the parent alone.

Tests used:
Conditions in all cases: treatment time: 24 h
A549-ACTB-RAB5A [1] = assay: lowest phenotypically active concentration; higher = less potent
Procedure, shortened: (§1)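 The reporter lines, fifteen in total and built by gene editing in A549, HepG2 and WPMY1 cells, used BFP for segmentation alongside GFP and RFP/FusionRed markers. Each was treated at 0.3, 1, 3 or 9 µM for 24 h in four wells and then imaged live, with live-cell features normalised to solvent control wells. Deviation meant ≥3 of 4 wells beyond the 95th percentile of control Euclidean distances; reproducibility meant a median replicate Pearson correlation above the 95th percentile of non-replicates. Only conditions meeting both were scored as phenotypically active.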

A549-GM130-SQSTM1 [2] = assay: as above
Procedure, shortened: as §1

HepG2-ACTB-RAB5A [3] = assay: as above
Procedure, shortened: as §1

WPMY1-ACTB-RAB5A [4] = assay: as above
Procedure, shortened: as §1

WPMY1-GM130-SQSTM1 [5] = assay: as above
Procedure, shortened: as §1

A549-ACTB-RAB5A [6] = assay: phenotypically active (imaging signature differs from DMSO and reproducible) at any of 0.3-9 uM (binary (1 = active, 0 = inactive)); higher = active
Procedure, shortened: as §1

A549-CANX-COX4 = assay: as above
Procedure, shortened: as §1

A549-GM130-SQSTM1 [7] = assay: as above
Procedure, shortened: as §1

A549-TP53BP1-CLTA = assay: as above
Procedure, shortened: as §1

A549-TUBA1B-RELA = assay: as above
Procedure, shortened: as §1

HepG2-ACTB-RAB5A [8] = assay: as above
Procedure, shortened: as §1

HepG2-CANX-COX4 = assay: as above
Procedure, shortened: as §1

HepG2-GM130-SQSTM1 = assay: as above
Procedure, shortened: as §1

HepG2-TP53BP1-CLTA = assay: as above
Procedure, shortened: as §1

HepG2-TUBA1B-RELA = assay: as above
Procedure, shortened: as §1

WPMY1-ACTB-RAB5A [9] = assay: as above
Procedure, shortened: as §1

WPMY1-CANX-COX4 = assay: as above
Procedure, shortened: as §1

WPMY1-GM130-SQSTM1 [10] = assay: as above
Procedure, shortened: as §1

WPMY1-TP53BP1-CLTA = assay: as above
Procedure, shortened: as §1

WPMY1-TUBA1B-RELA = assay: as above
Procedure, shortened: as §1

Compound | lowest phenotypically active concentration (A549-ACTB-RAB5A [1]) | lowest phenotypically active concentration (A549-GM130-SQSTM1 [2]) | lowest phenotypically active concentration (HepG2-ACTB-RAB5A [3]) | lowest phenotypically active concentration (WPMY1-ACTB-RAB5A [4]) | lowest phenotypically active concentration (WPMY1-GM130-SQSTM1 [5]) | phenotypically active (A549-ACTB-RAB5A [6]) | phenotypically active (A549-CANX-COX4) | phenotypically active (A549-GM130-SQSTM1 [7]) | phenotypically active (A549-TP53BP1-CLTA) | phenotypically active (A549-TUBA1B-RELA) | phenotypically active (HepG2-ACTB-RAB5A [8]) | phenotypically active (HepG2-CANX-COX4) | phenotypically active (HepG2-GM130-SQSTM1) | phenotypically active (HepG2-TP53BP1-CLTA) | phenotypically active (HepG2-TUBA1B-RELA) | phenotypically active (WPMY1-ACTB-RAB5A [9]) | phenotypically active (WPMY1-CANX-COX4) | phenotypically active (WPMY1-GM130-SQSTM1 [10]) | phenotypically active (WPMY1-TP53BP1-CLTA) | phenotypically active (WPMY1-TUBA1B-RELA)
CN1C(=O)/C(=C2/Nc3ccccc3/C2=N/O)c2ccc(Br)cc21 | ≤ 0.3 µM | ≤ 0.3 µM | ≤ 0.3 µM | 1 µM | ≤ 0.3 µM | 1 (active) | 0 (inactive) | 1 (active) | 0 (inactive) | 1 (active) | 1 (active) | 1 (active) | 0 (inactive) | 0 (inactive) | 0 (inactive) | 1 (active) | 1 (active) | 1 (active) | 0 (inactive) | 0 (inactive)
O=c1cc(N2CCOCC2)oc2c(-c3cccc4c3sc3ccccc34)cccc12 | 1 µM | 1 µM | 1 µM | 1 µM | 3 µM | 1 (active) | 0 (inactive) | 1 (active) | 0 (inactive) | 1 (active) | 1 (active) | 1 (active) | 1 (active) | 1 (active) | 1 (active) | 1 (active) | 1 (active) | 1 (active) | 1 (active) | 1 (active)
Cc1cc2nc(NCCCO)n(CC(=O)c3cc(C(C)(C)C)c(O)c(C(C)(C)C)c3)c2cc1C | 3 µM | 3 µM | 9 µM | – | – | 1 (active) | 0 (inactive) | 1 (active) | 0 (inactive) | 1 (active) | 1 (active) | 0 (inactive) | 0 (inactive) | 0 (inactive) | 1 (active) | 0 (inactive) | 0 (inactive) | 0 (inactive) | 0 (inactive) | 0 (inactive)
CNCCCC12CCC(c3ccccc31)c1ccccc12 [maprotiline] | 3 µM | 3 µM | 9 µM | 9 µM | 9 µM | 1 (active) | 0 (inactive) | 1 (active) | 0 (inactive) | 1 (active) | 1 (active) | 0 (inactive) | 1 (active) | 1 (active) | 1 (active) | 1 (active) | 1 (active) | 1 (active) | 1 (active) | 1 (active)
O=C1Cc2cc(CCN3CCN(c4nsc5ccccc45)CC3)c(Cl)cc2N1 [ziprasidone] | 9 µM | 9 µM | 3 µM | – | – | 1 (active) | 0 (inactive) | 1 (active) | 0 (inactive) | 1 (active) | 1 (active) | 0 (inactive) | 1 (active) | 1 (active) | 1 (active) | 0 (inactive) | 0 (inactive) | 0 (inactive) | 0 (inactive) | 0 (inactive)
CC(CN(C)C)CN1c2ccccc2Sc2ccccc21.CC(CN(C)C)CN1c2ccccc2Sc2ccccc21 (stereo not drawn) [alimemazine] | 9 µM | 9 µM | 9 µM | 9 µM | ≤ 0.3 µM | 1 (active) | 0 (inactive) | 1 (active) | 0 (inactive) | 1 (active) | 1 (active) | 0 (inactive) | 1 (active) | 1 (active) | 1 (active) | 1 (active) | 0 (inactive) | 1 (active) | 0 (inactive) | 1 (active)
O=C(CCCN1CCC(O)(c2ccc(Cl)cc2)CC1)c1ccc(F)cc1 [haloperidol] | 3 µM | 9 µM | 9 µM | – | 9 µM | 1 (active) | 0 (inactive) | 1 (active) | 0 (inactive) | 1 (active) | 1 (active) | 0 (inactive) | 1 (active) | 1 (active) | 1 (active) | 0 (inactive) | 0 (inactive) | 1 (active) | 0 (inactive) | 0 (inactive)
Cc1cc(CS(=O)(=O)c2ccccc2)cc(OCc2ccc(CN3CCC[C@@H]3CO)cc2)c1 [PF 543 hydrochloride] | 9 µM | 9 µM | 9 µM | 9 µM | – | 1 (active) | 0 (inactive) | 1 (active) | 0 (inactive) | 1 (active) | 1 (active) | 0 (inactive) | 1 (active) | 1 (active) | 0 (inactive) | 1 (active) | 0 (inactive) | 0 (inactive) | 0 (inactive) | 0 (inactive)
CCN(CCO)CCCC(C)Nc1ccnc2cc(Cl)ccc12 (stereo not drawn) [hydroxychloroquine] | 9 µM | 9 µM | – | 9 µM | 9 µM | 1 (active) | 0 (inactive) | 1 (active) | 0 (inactive) | 1 (active) | 0 (inactive) | 0 (inactive) | 1 (active) | 0 (inactive) | 1 (active) | 1 (active) | 1 (active) | 1 (active) | 0 (inactive) | 1 (active)
CN(C)CCCN1c2ccccc2Sc2ccc(C(F)(F)F)cc21 [triflupromazine] | 3 µM | 9 µM | 9 µM | 9 µM | 9 µM | 1 (active) | 0 (inactive) | 1 (active) | 0 (inactive) | 1 (active) | 1 (active) | 0 (inactive) | 0 (inactive) | 0 (inactive) | 1 (active) | 1 (active) | 1 (active) | 1 (active) | 0 (inactive) | 1 (active)
O=C(NCCN1CCC(n2c(=O)[nH]c3ccccc32)CC1)c1cc2cc(F)ccc2[nH]1 | 9 µM | 9 µM | 9 µM | 9 µM | 9 µM | 1 (active) | 0 (inactive) | 1 (active) | 0 (inactive) | 1 (active) | 1 (active) | 1 (active) | 1 (active) | 1 (active) | 1 (active) | 1 (active) | 1 (active) | 1 (active) | 1 (active) | 1 (active)
